Experiment [1] addresses Retinoic acid receptor RXR-alpha (Homo sapiens) (UniProt P19793). The experiment is described as follows: qHTS assay to identify small molecule agonists of the RXR signaling pathway (AID 1159527; calls by dose curve; note: nearly all actives have a fitted effect of over 35% in size; note: potency is the fitted concentration of half-maximal effect). The method in brief:
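Beta-lactamase reporter assay, agonist format. Engineered HEK 293T line, charcoal-stripped FBS at 2%, overnight (16 hr) exposure, fluorescence at 460 and 530 nm after 405 nm excitation.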

The nature of experiment [2]: qHTS assay to identify small molecule agonists of the RXR signaling pathway - cell viability counter screen (AID 1159529).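 Note: HEK 293T cells carrying an RXR-alpha UAS beta-lactamase reporter; series mostly up to about 77 µM; nearly all actives have a fitted effect of over 50% in size.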 The method in brief: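 Same-well viability check after the LiveBLAzer FRET read: CellTiter-Glo added, luminescence measured after 30 min at room temperature. Reporter HEK 293T cells had been treated with compounds for 16 hr following a 5 hr preincubation.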

Experiment [3] in a line: qHTS assay to identify small molecule antagonists of the retinoid acid receptor (RAR) signaling pathway - cell viability counter screen (AID 1159551). Note: nearly all actives have a fitted effect of over 35% in size. In a few lines: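 Cytotoxicity counter screen in C3RL4 cells: 6 h compound exposure with 1 uM retinol (final), viability from cellular ATP by luminescence.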
The nature of experiment [4]: qHTS assay to identify small molecule antagonists of the retinoic acid receptor (RAR) signaling pathway (AID 1159552; note: nearly all actives have a fitted effect of over 50% in size; note: potency is the fitted concentration of half-maximal effect). In a few lines: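 Readout: luciferase luminescence, 30 min post-reagent at RT. Setup: C3RL4 RARE reporter cells, compounds plus retinol 1 uM final, 6 hr incubation at 37 C and 5% CO2.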
Experiment [5] is described as follows: qHTS assay to identify small molecule agonists of the retinoic acid receptor (RAR) signaling pathway (AID 1159553). Note: potency is the fitted concentration of half-maximal effect. The method in brief: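 Agonist activity was scored in C3RL4 cells bearing a retinoic acid response element luciferase construct. Cells were treated with compounds for 6 hr at 37 C, and luciferase signal was measured as luminescence.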
Experiment [6] can be described thus: qHTS assay to identify small molecule antagonists of the estrogen related receptor (ERR) signaling pathway - cell viability counter screen (AID 1224818).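 Note: series mostly up to about 46 µM; viability measured after 17.5 h of compound exposure.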 The method in brief:
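Cells carrying the ERR pathway reporter were seeded and incubated for 6 hours before compound addition. After a 17.5-hour exposure at 37 C, live-cell protease activity was measured by CellTiter-Fluor fluorescence following 30 minutes of incubation.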

Experiment [7] in a line: qHTS assay to identify small molecule antagonists of the estrogen related receptor (ERR) signaling pathway (AID 1224819;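 note: luminescence from an ERR-driven luciferase reporter measured with One-Glo reagent; series mostly up to about 46 µM; nearly all actives have a fitted effect of over 50% in size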). The method in brief:
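Compounds dissolved in DMSO were pin-transferred onto ERR cells that had been plated 6 h earlier, and cells were then incubated 18 h at 37 C; signal was luciferase luminescence via One-Glo.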

Experiment [8] is described as follows: qHTS assay to identify small molecule agonists of the estrogen related receptor (ERR) signaling pathway (AID 1224820). In a few lines: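 ERR reporter cell line (from NTP), 2,000 cells/well, incubated 6 h before compound addition, then 18 h at 37 C. Luminescence measured 30 min after One-Glo reagent at room temperature.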
For experiment [9], the system named is estrogen-related receptor alpha (ERRalpha) with PGC-1alpha coactivator, human. As to the kind of experiment: qHTS assay to identify small molecule antagonists of the estrogen related receptor signaling pathway with the pleiotropic PPARgamma coactivator (PGC) (AID 1224821; calls by dose curve;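 note: series mostly up to about 46 µM; lower luminescence signal means antagonism of PGC/ERR signalling; nearly all actives have a fitted effect of over 50% in size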). In a few lines:
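PGC/ERR reporter cell line, plated 6 h before compound addition, then exposed 18 h at 37 °C. Luciferase activity read by luminescence 30 min after One-Glo addition; decrease indicates antagonism.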

A short description of experiment [10]: qHTS assay to identify small molecule antagonists of the estrogen related receptor signaling pathway with the pleiotropic PPARgamma coactivator (PGC) cell viability counter screen (AID 1224822;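 note: series mostly up to about 46 µM; viability read after 17.5 h compound exposure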). In a few lines:
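Seed PGC/ERR cells (2,000/well); incubate 6 h at 37 C/5% CO2; pin-transfer compounds in DMSO; incubate 17.5 h at 37 C; add CellTiter-Fluor; after 30 min read fluorescence.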

Inconclusive results are not listed. A structure can be active in one record and inactive in another. Activity calls are given as the source filed them. Unless noted, calls come from the whole dose curve; as a rule, active = well fitted curve in the direction sought with a large enough effect in the repeat runs; inconclusive = weak or mixed curves; inactive = no such curve, though single readings can be large; an effect the other way counts as inactive or inconclusive.
% is set by controls: 0 for no effect and ±100 for the full control effect.

Retinoic acid receptor RXR-alpha (Homo sapiens), sequence (P19793 whole entry, looked up): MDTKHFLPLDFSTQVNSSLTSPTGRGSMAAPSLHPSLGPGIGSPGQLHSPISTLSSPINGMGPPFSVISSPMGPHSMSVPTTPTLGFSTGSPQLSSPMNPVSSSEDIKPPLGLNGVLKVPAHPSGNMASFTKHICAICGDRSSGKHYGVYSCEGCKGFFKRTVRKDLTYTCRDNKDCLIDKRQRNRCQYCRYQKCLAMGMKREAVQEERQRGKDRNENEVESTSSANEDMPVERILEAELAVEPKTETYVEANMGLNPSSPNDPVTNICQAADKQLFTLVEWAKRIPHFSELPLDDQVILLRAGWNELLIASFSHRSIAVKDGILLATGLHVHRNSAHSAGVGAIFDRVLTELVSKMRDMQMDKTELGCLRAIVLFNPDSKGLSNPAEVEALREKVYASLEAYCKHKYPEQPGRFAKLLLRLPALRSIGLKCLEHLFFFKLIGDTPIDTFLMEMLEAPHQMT

As to `CCc1cc(OC)c(C[C@H](C)N)cc1OC`, the Potency result in [1], in experiment [2], in experiment [3], in experiment [4] and in experiment [5] was “inactive” throughout.

As for `C=C1CC[C@@]2(O)[C@H]3Cc4ccc(O)c5c4[C@@]2(CCN3CC2CC2)[C@H]1O5`, the Potency result in [1], in experiment [2], in experiment [3], in experiment [4] and in [5] was “inactive” throughout.

As to `CN1C(=O)COc2c(C(=O)NC3CN4CCC3CC4)cc(Cl)cc21` (stereo unspecified), the Potency result in [1], in experiment [2], in experiment [3], in experiment [4] and in experiment [5] was “inactive” in each case.

`BrCCc1ccccc1`: the Potency result in experiment [1], in experiment [2], in [3], in [4] and in experiment [5] was “inactive” each time.

For `CCOC(=O)Nc1cccc(OC(=O)Nc2ccccc2)c1`, the Potency result in experiment [1], in experiment [2], in experiment [3] and in experiment [4] was “inactive” in each case. In addition, the Potency in experiment [5] is 27.3 µM (active).

On to `CCNc1nc(Cl)nc(NC(C)(C)C)n1`, for which the Potency result in experiment [1], in experiment [2], in experiment [3], in experiment [4] and in experiment [5] was “inactive” each time.

Consider `ClC1=C(Cl)C2(Cl)C(CBr)CC1(Cl)C2(Cl)Cl` (stereo unspecified), for which the Potency entry in experiment [1], in experiment [2], in experiment [3] and in [5] was “inactive” throughout. In addition, the Potency in [4] is 54.5 µM (active) and inactive.

Turning to `BrCC1CO1` (stereo unspecified), the Potency entry in [1], in experiment [2], in experiment [3], in [4] and in [5] was “inactive” in each case.

On to `CC(C)[C@]12CC(=O)[C@H](C)[C@H]1C2`, for which the Potency result in [1], in [2], in [3], in experiment [4] and in [5] was “inactive” in each case.

Turning to `CNC(=O)Oc1cc(C)c(N(C)C)c(C)c1`, in experiment [1], the Potency is 43.7 µM (active). Moreover, the Potency entry in experiment [2], in [3], in experiment [4] and in experiment [5] was “inactive” in each case.

On to `C=C1C[C@@H]2[C@H](CC[C@]3(C)C(=O)CC[C@@H]23)[C@@]2(C)C=CC(=O)C=C12`, for which the Potency result in experiment [1], in [2], in experiment [3], in experiment [4] and in [5] was “inactive” throughout.

For the compound `O=C(Cl)C(Cl)Cl`, the Potency entry in [1], in experiment [2], in experiment [3], in experiment [4] and in experiment [5] was “inactive” in each case.

In the case of `Cc1ccc2cc(C)ccc2c1`, the Potency entry in experiment [1], in experiment [2], in [3], in experiment [4] and in experiment [5] was “inactive” each time.

In the case of `CCCCCCC(=O)CCCCCC/C=C/C[C@@H](O)[C@H](O)[C@@](N)(CO)C(=O)O`, the activation in experiment [1] is 1.63% [at 15.8 µM] (inactive). The activity change, negative = cytotoxicity in experiment [2] is 2.42% [at 15.8 µM] (inactive); in [3], 2.99% [at 19 µM] (inactive). For the same compound, in [4], the activity, negative = inhibition was 6.01% [at 19 µM] (inactive). Moreover, the Potency entry in [5] was “inactive”.

For the compound `c1ccc2c(c1)CCNC2`, the Potency result in experiment [1], in [2], in experiment [3], in experiment [4] and in [5] was “inactive” each time.

Take `C[C@]12C=CC(=O)C=C1CC[C@@H]1[C@@H]2CC[C@@]2(C)[C@H]1CC[C@]2(C)O`: the Potency entry in [1], in experiment [2], in experiment [3], in experiment [4] and in experiment [5] was “inactive” throughout.

For `CCNc1nc(NCC)nc(SC)n1`, the Potency entry in experiment [1], in experiment [2], in [3], in [4] and in experiment [5] was “inactive” in each case.

With `COc1cccc([C@@]2(O)CCCC[C@@H]2CN(C)C)c1`, the Potency entry in experiment [1], in [2], in experiment [3], in experiment [4] and in experiment [5] was “inactive” each time.

For the compound `C=CCC1(C(C)CC)C(=O)NC(=O)NC1=O` (stereo unspecified), the Potency result in [1], in experiment [2], in experiment [3], in [4] and in [5] was “inactive” in each case.

With `C=CCc1cc(OC)c2c(c1)OCO2`, the Potency result in experiment [1], in [2], in experiment [3], in experiment [4] and in [5] was “inactive” each time.

For the compound `NC(=O)OCCCc1ccccc1`, the Potency entry in [1], in experiment [2], in [3], in experiment [4] and in experiment [5] was “inactive” each time.

Regarding `CCN[C@@H](C)Cc1ccccc1`, the Potency result in experiment [1], in experiment [2], in experiment [3], in experiment [4] and in [5] was “inactive” each time.

Regarding `CC(C)NCC(O)c1ccc([N+](=O)[O-])cc1` (stereo unspecified), the Potency entry in [1], in experiment [2], in [3], in experiment [4] and in experiment [5] was “inactive” each time.

As for `NNCc1ccccc1`, the Potency is 22.3 µM (active) in experiment [1] and 2.48 µM (active) in experiment [5]. The Potency result in experiment [2], in [3] and in experiment [4] was “inactive” throughout.

In the case of `COc1cc(CC(C)N)cc(OC)c1OC` (stereo unspecified), the Potency result in [1], in [2], in experiment [3] and in experiment [5] was “inactive” each time.

Turning to `CCOc1cc(OP(=S)(OC)OC)nc(CC)n1`, the Potency result in [1], in experiment [2], in [3], in experiment [4] and in experiment [5] was “inactive” in each case.

As for `C[N+]1(C)CCCCC1`, the Potency in experiment [1] was 6.09 µM (active). Moreover, the Potency result in experiment [2], in experiment [3] and in experiment [5] was “inactive” each time.

With `COc1ccc(C=O)cc1O`, the Potency result in experiment [1], in experiment [2], in experiment [3], in [4] and in experiment [5] was “inactive” throughout.

Turning to `CCC(=O)OC1(c2ccccc2)CCN(C)CC1`, the Potency result in experiment [1], in experiment [2], in [3], in experiment [4] and in [5] was “inactive” in each case.

Regarding `[O-][Br+2]([O-])O`, the Potency entry in experiment [1], in experiment [2], in experiment [3], in [4] and in experiment [5] was “inactive” each time.

For `CCOP(=O)(CN(CCO)CCO)OCC`, the Potency result in [1], in experiment [2], in experiment [3] and in experiment [5] was “inactive” each time.

For `CCCN1CCC[C@@H]2Cc3[nH]ncc3C[C@H]21`, the Potency result in experiment [1], in [2], in experiment [3], in experiment [4] and in experiment [5] was “inactive” in each case. For the same compound, the compound was called inactive in experiment [6], in [7], in experiment [8], in experiment [9] and in [10].

As for `O=c1[nH]oc2c1CCNC2`, the Potency entry in [1], in experiment [2], in experiment [3], in experiment [4] and in experiment [5] was “inactive” each time. In addition, the compound was called inactive in experiment [6], in experiment [7], in experiment [8], in [9] and in experiment [10].

For `CC[C@@H](CO)NC(=O)[C@@H]1C=C2c3cccc4c3c(cn4C)C[C@H]2N(C)C1`, the Potency entry in experiment [1], in experiment [2], in experiment [3], in experiment [4] and in experiment [5] was “inactive” each time. Besides, the compound was called inactive in experiment [6], in experiment [7], in experiment [8], in experiment [9] and in experiment [10].

Take `CN(C)C1CCCCC1`: the Potency entry in [1], in experiment [2], in experiment [3] and in experiment [5] was “inactive” each time.

Take `O=C(Cl)C(Cl)(Cl)Cl`: the Potency entry in [1], in experiment [2], in experiment [3], in experiment [4] and in experiment [5] was “inactive” throughout.

Consider `C[C@@H](N)[C@@H](O)c1ccccc1`, for which the Potency result in experiment [1], in experiment [2], in experiment [3], in [4] and in experiment [5] was “inactive” each time.
